Our source for the outcome and AC50 values is PubChem BioAssay (EPA / NIEHS).

Records with an inconclusive call do not appear. Calls of active or inactive are those of the source. How the source made its calls, unless noted: active means hit-call score of the fitted dose curve at least 0.9, where 1 is the maximum; inactive means score below 0.9.

In test [1] the target is Estrogen receptor (Homo sapiens) (UniProt P03372). Nature of the test: CCTE_Deisenroth_AIME_384WELL_LUC_Active: CCTE's 384-well Estrogen Receptor Transactivation Assay with AIME metabolic competence (ERTA luciferase; metabolism positive), Deisenroth Lab (AID 2284030; active means hit-call score of the fitted dose curve at least 0.9, where 1 is the maximum). In outline:
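Chemicals (10-point, 0.002-200 uM) were first incubated 2 hours with alginate-immobilized induced male Sprague Dawley rat liver S9. The conditioned medium was then applied to VM7Luc4E2 cells for 24 hours, with ER luciferase induction read by luminescence relative to 17beta-estradiol.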

Test [2] is described as follows: CCTE_Deisenroth_AIME_384WELL_CTox_Active: Cytotoxicity Assessment (CTOX) in CCTE's 384-well Estrogen Receptor Transactivation Assay with AIME metabolic competence (metabolism positive), Deisenroth Lab (AID 2284037; active means hit-call score of the fitted dose curve at least 0.9, where 1 is the maximum;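 further: chemicals first conditioned 2 h by alginate-bound induced rat liver S9 before cells; activity means signal loss indicating cell death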). In outline:
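VM7Luc4E2 breast cells received medium pre-incubated 2 h with chemical over alginate microspheres holding induced male Sprague Dawley rat liver S9; viability read 24 h later by protease-substrate fluorescence. Loss of signal, bidirectional fit, 0.002–200 uM.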

The target in test [3] is Estrogen receptor (Homo sapiens) (UniProt P03372). Nature of the test: CCTE_Deisenroth_AIME_384WELL_LUC_Inactive: CCTE's 384-well Estrogen Receptor Transactivation Assay without AIME metabolic competence (ERTA luciferase; metabolism negative), Deisenroth Lab (AID 2284038; active means hit-call score of the fitted dose curve at least 0.9, where 1 is the maximum;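 further: hits raise estrogen receptor luciferase signal so potencies reflect agonists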). An outline of the steps: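 Metabolism-negative mode: AIME lids stamped in alginate-water, no hepatic S9. 2 h chemical incubation → medium onto VM7Luc4E2 ERTA, 24 h. Readout luciferase luminescence; gain-of-signal fit vs 17beta-estradiol. Conc. 0.002 - 200 uM.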

Test [4] is described as follows: CCTE_Deisenroth_AIME_384WELL_CTox_Inactive: Cytotoxicity Assessment (CTOX) in CCTE's 384-well Estrogen Receptor Transactivation Assay without AIME metabolic competence (metabolism negative), Deisenroth Lab (AID 2284039; active means hit-call score of the fitted dose curve at least 0.9, where 1 is the maximum;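 further: cell viability via live-cell protease substrate cleaved to fluorescent probe; cells exposed 24 h to medium preincubated 2 h with alginate-water beads without S9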). In outline: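 VM7Luc4E2 cells, metabolism-negative arm: test chemicals (0.002–200 uM, 10 points) pre-incubated 2 h with alginate-water microspheres, then medium transferred to cells for 24 h. Viability read as protease-substrate cleavage to fluorescent probe; loss-of-signal, bidirectional fitting.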

The nature of test [5]: CCTE_Shafer_MEA_acute_burst_duration_mean: CCTE's Neural Acute Assay for Mean Burst Duration, Shafer Lab (AID 2284014).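 Further: hits are decreases in mean burst duration relative to DMSO controls.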 In outline:
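Acute exposure of mature rat cortical networks (DIV 13 or 15) grown on microelectrode arrays to 0.03-40 uM compound. Mean burst duration compared with the 40-min pre-dose baseline over a 40-min post-dose recording at 37 C.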

A short description of test [6]: CCTE_Shafer_MEA_acute_per_burst_spike_number_mean: CCTE's Neural Acute Assay for Average Number of Spikes Per Burst, Shafer Lab (AID 2284015).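 Further: hits are decreases in mean spikes per burst versus baseline.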 In outline: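 Rat primary cortical neurons on 48-well MEAs (DIV 13 or 15) were treated with 0.03-40 uM compound at 37 C. Mean spikes per burst over 40 min were recorded before and after exposure and expressed as percent change from baseline, relative to DMSO.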

A short description of test [7]: CCTE_Shafer_MEA_acute_interburst_interval_mean: CCTE's Neural Acute Assay for Mean Interburst Interval, Shafer Lab (AID 2284016).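 Further: percent change of mean interburst interval versus each well's own pre-dose baseline; curves fitted for decrease in interburst interval relative to DMSO.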 In outline:
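Rat primary cortical neurons on 48-well MEAs at DIV 13 or 15 were exposed acutely to 0.03-40 uM. Spikes detected at 8x rms noise, 37 C. Mean interburst interval from 40 min recordings expressed as percent change from 40 min pre-treatment baseline.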

Test [8] can be described thus: CCTE_Shafer_MEA_acute_burst_percentage_mean: CCTE's Neural Acute Assay for Percentage of Spikes in a Burst, Shafer Lab (AID 2284017).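 On AC50: curve fitted for loss of signal so potency reflects decreased burst percentage.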 An outline of the steps: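 Primary rat cortical neurons on 48-well MEA plates, treated on DIV 13 or 15 at 0.03-40 uM. Spikes detected at 8x rms noise at 37C; percent change from 40-min baseline to 40-min post-dose recording, fitted versus DMSO.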

Test [9] in a line: CCTE_Shafer_MEA_acute_burst_percentage_std: CCTE's Neural Acute Assay for Standard Deviation of Burst Percentage, Shafer Lab (AID 2284018).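 Further: fitted in the negative direction so actives lower burst percentage SD.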 An outline of the steps:
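Primary rat cortical neurons on 16-electrode MEA wells were recorded 40 min at baseline (DIV 13 or 15), then 40 min after compound (0.03-40 uM), at 37 C. Well value is SD across electrodes of spikes-in-bursts/total spikes; endpoint is percent change, DMSO-referenced.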

Test [10] can be described thus: CCTE_Shafer_MEA_acute_per_network_burst_spike_number_mean: CCTE's Neural Acute Assay for Average Number of Spikes in a Network Burst, Shafer Lab (AID 2284019).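 On AC50: curve fitted for loss of signal so actives reduce spikes per network burst.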 In outline:
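Acute exposure of rat primary cortical networks (DIV 13/15) on MEAs; adaptive spike detection at 8x rms noise, 37 C. Percent change in spikes per network burst after 40 min with compound (0.03-40 uM), negative direction vs DMSO.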

The nature of test [11]: CCTE_Shafer_MEA_acute_per_network_burst_spike_number_std: CCTE's Neural Acute Assay for Standard Deviation of Number of Spikes in a Network Burst, Shafer Lab (AID 2284020).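 Further: fitted for decrease in spike-number SD versus DMSO so actives lower it.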 An outline of the steps: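 Acute MEA exposure, rat cortical neurons, 0.03-40 uM. Per-well % change versus own baseline; DMSO as negative control.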
Test [12] can be described thus: CCTE_Shafer_MEA_acute_per_network_burst_electrodes_number_mean: CCTE's Neural Acute Assay for Mean Number of Electrodes in a Network Burst, Shafer Lab (AID 2284021).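 Further: curves fitted for decreases only so hits reduce electrodes per burst.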 In outline:
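Rat primary cortical neurons on 48-well MEAs, DIV 13 or 15, were treated at 0.03-40 uM. Spikes were detected at 8x rms noise and recorded at 37 C. The mean electrodes per network burst in a 40 min exposure recording was expressed as percent change from a 40 min baseline.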

Test [13] is described as follows: CCTE_Shafer_MEA_acute_network_burst_percentage: CCTE's Neural Acute Assay for Percentage of Network Bursts, Shafer Lab (AID 2284022).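 Further: curves fitted for loss so actives lower network burst percentage.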 An outline of the steps: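 Rat primary cortical neuron networks on 48-well MEA plates, DIV 13 or 15, treated acutely with compound (0.03-40 uM, at least three wells). Percent of spikes within network bursts compared between 40-min recordings before and during exposure at 37 C, expressed as percent change.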

Test [14] can be described thus: CCTE_Shafer_MEA_acute_cross_correlation_area: CCTE's Neural Acute Assay for Area of Cross Correlation, Shafer Lab (AID 2284024).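 Further: curves fitted for loss of cross-correlation area so actives lower synchrony.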 In outline: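 Rat primary cortical neurons on 48-well MEA, DIV 13 or 15; compounds 0.03-40 uM. Baseline and post-exposure 40 min recordings at 37 C; percent change in area under pooled inter-electrode cross-correlation near zero lag, relative to DMSO.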

Test [15] is described as follows: CCTE_Shafer_MEA_acute_synchrony_index: CCTE's Neural Acute Assay for Synchrony, Shafer Lab (AID 2284027).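 Further: network synchrony index of spontaneous spiking in primary rat cortical neurons on MEAs; fitted for loss of signal so actives lower synchrony relative to DMSO.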 In outline: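 Rat cortical cultures, DIV 13/15; spikes detected at 8x rms noise, 300-5000 Hz band-pass. Compound 0.03-40 uM, ≥3 wells; 40-min pre- and post-exposure recordings, 37 C. Readout: % change in synchrony index; loss-of-signal fit vs DMSO.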
Test [16] is described as follows: CCTE_Shafer_MEA_dev_firing_rate_mean: CCTE's Neural Network Formation Assay for Mean Firing Rate, Shafer Lab (AID 2284031). In outline: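 Read-out: spike count/recording length, averaged over active electrodes, then AUC across days 5, 7, 9, 12. Rat cortical cultures on MEA; continuous 12-day exposure, media and treatment renewed DIV 5, 9; DMSO baseline.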
Test [17] is described as follows: CCTE_Shafer_MEA_dev_per_burst_spike_percent: CCTE's Neural Network Formation Assay for Percent of Spikes in a Burst, Shafer Lab (AID 2284032).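 On AC50: fitted as a decrease in burst spike percentage below DMSO baseline.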 In outline: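 Value is trapezoidal AUC over recordings on days 5, 7, 9 and 12 of the well-mean fraction of spikes falling in single-electrode bursts; rat cortical cultures exposed continuously from plating, treatment renewed DIV 5 and 9, fitted downward against DMSO.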

The nature of test [18]: CCTE_Shafer_MEA_dev_burst_rate: CCTE's Neural Network Formation Assay for Burst Rate, Shafer Lab (AID 2284042). An outline of the steps:
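Primary rat cortical neurons on PEI-coated 48-well MEA plates (laminin added with cells at plating) (16 electrodes/well), exposed from plating to day 12, dosing renewed at DIV 5 and 9. Burst rate averaged over active electrodes, recorded DIV 5, 7, 9, 12, summarized as AUC; loss versus DMSO.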

A short description of test [19]: CCTE_Shafer_MEA_dev_active_electrodes_number: CCTE's Neural Network Formation Assay for Number of Active Electrodes, Shafer Lab (AID 2284040; active means hit-call score of the fitted dose curve at least 0.9, where 1 is the maximum;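 further: potency for loss of active electrodes versus DMSO so lower counts are hits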). An outline of the steps:
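Developing rat cortical networks on MEAs, exposed DIV 0–12. Value is the AUC of active-electrode counts (≥5 spikes/min) from days 5, 7, 9, 12, relative to DMSO.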

Test [20] in a line: CCTE_Shafer_MEA_dev_bursting_electrodes_number: CCTE's Neural Network Formation Assay for Number of Bursting Electrodes, Shafer Lab (AID 2284043; active means hit-call score of the fitted dose curve at least 0.9, where 1 is the maximum;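 further: potency is for loss of bursting electrodes relative to DMSO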). In outline:
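Counted: electrodes with burst rate ≥1 per 2 min in each well. Cells: primary rat cortex, 1.5 x 10^5/well, on 16-electrode MEA wells. Exposure: DIV 0–12, compound renewed DIV 5 and 9. Recording days 5, 7, 9, 12; AUC vs DMSO baseline.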

Sequence of Estrogen receptor (Homo sapiens) (P03372 whole entry, looked up): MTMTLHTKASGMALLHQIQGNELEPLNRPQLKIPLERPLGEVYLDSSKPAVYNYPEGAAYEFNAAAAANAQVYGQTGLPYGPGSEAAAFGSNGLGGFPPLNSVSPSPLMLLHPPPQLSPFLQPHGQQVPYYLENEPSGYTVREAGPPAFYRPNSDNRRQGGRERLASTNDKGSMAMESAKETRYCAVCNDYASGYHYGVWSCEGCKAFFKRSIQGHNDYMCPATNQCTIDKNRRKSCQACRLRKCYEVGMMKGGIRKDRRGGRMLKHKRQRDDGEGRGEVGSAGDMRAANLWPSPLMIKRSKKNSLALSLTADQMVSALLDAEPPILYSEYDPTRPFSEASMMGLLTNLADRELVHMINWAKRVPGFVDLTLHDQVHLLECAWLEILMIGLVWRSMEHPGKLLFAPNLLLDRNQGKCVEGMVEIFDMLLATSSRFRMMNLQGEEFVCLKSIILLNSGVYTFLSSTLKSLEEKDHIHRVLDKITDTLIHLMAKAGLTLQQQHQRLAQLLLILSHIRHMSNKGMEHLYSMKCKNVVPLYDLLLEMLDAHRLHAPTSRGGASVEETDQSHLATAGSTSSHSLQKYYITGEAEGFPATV

For the compound `N#CCC#N`, the result in [1], in test [2], in test [3] and in test [4] was inactive.

In the case of `O=C(O)COc1ccc(Cl)cc1`, the compound was classed as inactive in test [1], in [3] and in test [4].

For `CS(=O)(=O)c1ccc(C(=O)C2C(=O)CCCC2=O)c(Cl)c1COCC(F)(F)F`, the call in test [5], in test [6], in test [7], in test [8], in test [9] and in test [10] was inactive. In addition, the result in [11], in [12], in [13], in test [14], in [15] and in [16] was inactive. Further, the result in [17] and in test [18] was inactive.

For `O=C(Cc1ccccc1)OCCc1ccccc1`, the call in [5], in [6], in test [7], in test [8], in [9] and in [10] was inactive. Besides, the outcome in [11], in test [12], in [13], in test [14] and in test [15] was inactive.

As usually defined, the AC50 is the midpoint of the concentration-response curve, whichever way the signal moves. Take `CCCCOC(=O)COC(=O)c1ccccc1C(=O)OCCCC`: the call in test [5], in test [6], in test [7], in [8], in test [9] and in test [10] was inactive. Also, the outcome in test [11], in [12], in test [13] and in [15] was inactive. Besides, the half-maximal activity concentration (AC50) in test [14] was 0.0115 µM (active).

With `CCN(CCO)CCO`, the call in [1], in test [2], in test [3] and in [4] was inactive.

For the compound `N#Cc1cccnc1`, the compound was classed as inactive in [5], in [6], in [7], in [8], in test [9] and in [10]. The compound was classed as inactive in test [11], in test [12], in test [13], in test [14], in [15] and in [1]. In addition, in test [3], the outcome was inactive.

As for `Clc1cccc(Cl)c1Cl`, the compound was classed as inactive in [5], in test [6], in test [7], in test [8], in [9] and in [10]. The outcome in test [11], in test [12], in test [13], in [14] and in test [15] was inactive.

With `OCCCCO`, the outcome in [5], in test [6], in [7], in test [8], in [9] and in test [10] was inactive. For the same compound, the compound was classed as inactive in test [11], in [12], in [13], in [14] and in test [15].

For the compound `Cc1ccccc1OP(=O)(Oc1ccccc1C)Oc1ccccc1C`, the AC50 in test [5] is 21.7 µM (active); in test [6] it was 27.8 µM (active); in [7] it was 23.5 µM (active); in test [8], 26.3 µM (active); in [9], 24.2 µM (active); in test [15], 28.1 µM (active). Besides, the AC50 is 15 µM (active) in test [17], 20.2 µM (active) in test [19] and 15 µM (active) in test [20]. For the same compound, the outcome in test [10], in test [11], in test [12], in test [13], in test [14] and in test [16] was inactive. In test [18], the result was inactive.

Regarding `Cc1cc(Cl)ccc1OC(C)C(=O)O` (configuration not stated), the outcome in test [1], in test [2] and in [3] was inactive.

Turning to `Cc1cc(C(F)(C(F)(F)F)C(F)(F)F)ccc1NC(=O)c1cccc(I)c1C(=O)NC(C)(C)CS(C)(=O)=O`, the compound was called inactive in test [5], in test [7], in test [9], in [11], in test [12] and in [13]. The outcome in test [14], in test [16] and in test [18] was inactive. Moreover, the AC50 was 20.7 µM (active) in test [6]; 5.38 µM (active) in [8]; 5.87 µM (active) in test [10]; 5.74 µM (active) in test [15]; 5.5 µM (active) in test [17]; 11.3 µM (active) in test [19]. For the same compound, the AC50 in test [20] was 11.3 µM (active).

Turning to `CC(C)[C@@H](Nc1ccc(C(F)(F)F)cc1Cl)C(=O)OC(C#N)c1cccc(Oc2ccccc2)c1` (some centres not stated), the half-maximal activity concentration (AC50) was 0.841 µM (active) in test [5]; 0.84 µM (active) in [6]; 2.12 µM (active) in test [7]; 0.62 µM (active) in [8]; 1.28 µM (active) in test [9]; 0.415 µM (active) in [10]. Besides, the half-maximal activity concentration (AC50) was 0.289 µM (active) in test [11]; 0.31 µM (active) in [12]; 0.564 µM (active) in test [13]; 0.534 µM (active) in test [14]; 0.403 µM (active) in test [15]; 14.5 µM (active) in [19]. The half-maximal activity concentration (AC50) in test [20] was 14.5 µM (active). For the same compound, the result in [16], in test [17] and in [18] was inactive.

`CCOc1ccc(N)cc1`: the compound was called inactive in test [1], in test [2], in test [3] and in test [4].
